Among all 48,000 compounds or so, about 13,000 (27%) showed an effect of 50% or more. The list shows a part of the results.
test system: Wolbachia pipientis; experiment: Anti-Wolbachia Cell-Based Screen; type: functional; set-up: scale not given: in the data most compounds retested in dose-response had high values; settings: 5 µM

SMILES	Percent Effect [%]
CNS(=O)(=O)CC(=O)NC(C)Cc1ccc(-c2ccccc2)cc1 (stereo unspecified)	-4.402
COC1COC2(CCN(CC3CC3)CC2)C1.O=C(O)C(F)(F)F (stereo unspecified)	95.93
c1ccc(CCCN2CCCC2Cn2cncn2)cc1 (stereo unspecified)	145.7
COCCn1c(=O)n(C)c(=O)c2ccc(C3CCN(C(C)=O)CC3)nc21	55.11
CN(C)C(=O)NC1COC2(CCN(S(=O)(=O)c3ccccc3)CC2)C1 (stereo unspecified)	5.169
O=C(c1cnccn1)N1CCC2(CCCN(Cc3ccoc3)C2)C1 (stereo unspecified)	7.611
O=C(NC[C@H]1OC[C@@H](NC2COC2)[C@@H]1O)C1CCCC1	-18.2
COc1ccc(Oc2ncccc2C(F)(F)F)cc1CN1CCCC1	21.25
O[C@H]1CC[C@@H](Cc2cc(-c3ccc(F)cc3)on2)O[C@@H]1CNCC1CC1	6.759
CCCN(CCC)C(=O)CN1CCCC1C(=O)N(C)C (stereo unspecified)	15.58
COc1nc2ccccc2cc1CN1CCCC(CNC(C)=O)C1 (stereo unspecified)	6.31
CCc1ccc(C2NCCc3cc4c(cc32)OCCO4)cc1 (stereo unspecified)	132.5
COc1cc2cc(C(=O)O)n(C)c2c(OC)c1OC	-1.189
CO[C@@H]1CC[C@H]2[C@H]1OCCN2S(=O)(=O)C1CC1	111.8
CC/C=C(/C)C(=O)N1CCN(C2=NCC(C)S2)CC1 (stereo unspecified)	-1.897
N#Cc1ccc(F)c(CN2CCCC2Cn2cncn2)c1 (stereo unspecified)	0.2616
CN1CCN(C2COC3(CCN(CC4CC4)CC3)C2)CC1.O=C(O)C(F)(F)F.O=C(O)C(F)(F)F.O=C(O)C(F)(F)F (stereo unspecified)	-10.32
CCOC(=O)[C@@H]1[C@@H](OC)C(=O)N(C)C12CCN(C(=O)C(CC)CC)CC2	108.6
COCCNC(=O)C[C@@H]1COC[C@H]2CN(C(=O)C3CCOCC3)C[C@@H]12	115.8
CC(C)CN1C[C@@H]2C(=O)N(C)C3(CCN(C(=O)C(C)C)CC3)[C@@H]2C1.O=C(O)C(F)(F)F	15.99
COCC(NC(=O)c1cc(NC(C)=O)ccc1Cl)c1ccnn1C (stereo unspecified)	-14.74

SMILES	Percent Effect [%]
Cc1nn(C)c(C)c1CNC1CCOc2ccccc21 (stereo unspecified)	-9.351
CS(=O)(=O)N1C[C@H]2CN(CC3CC3)C(=O)[C@H]2C1	101.9
O=C(CCc1ccsc1)N1CCC(Cc2ccc(CO)cc2)C1 (stereo unspecified)	-8.756
O=C(NC1CC1)[C@@H]1CCO[C@@H]2CCN(C3CCCC3)C[C@H]21	-4.337
CC(C)c1nnc2n1CCN(C(=O)c1cccc(C(F)(F)F)c1)C2	-7.984
COc1cc(N2C[C@H]3CN(CC(=O)N(C)C)C(=O)[C@H]3C2)ncn1	-6.391
CCOC(=O)[C@@H]1[C@@H](O)C(=O)N(C)C12CCN(C(=O)OC)CC2	81.26
CN1CCN(CC2(O)CCCN(C(=O)Cc3cccc(O)c3)CC2)CC1 (stereo unspecified)	188.6
Cc1ccc(OCCCC(=O)NC(C)c2ccc(S(N)(=O)=O)cc2)cc1 (stereo unspecified)	31.07
COc1cccc(CCCN2CCC(N(C)S(C)(=O)=O)CC2)c1	-2.016
O=C(CC(F)(F)F)N1C[C@H]2CN(CC3CC3)C(=O)[C@H]2C1	-26.88
CCNC(=O)N1C[C@@H]2OCC(=O)N(C(C)C)[C@@H]2C1	-6.666
O=C(O)C(F)(F)F.O=C(O)C(F)(F)F.O=C1[C@@H]2CCN(Cc3ccccn3)C[C@@H]2OCCN1c1ccccc1	5.214
COc1cccc2sc(N3CCN(C(=O)c4cc(C)on4)CC3)nc12	127.7
COCCN(C)C[C@H]1C[C@H](CO)CN(C(=O)c2ccc(=O)n(C)c2)C1	90.72
COC(=O)c1ccc2ccn(CC3CCCO3)c(=O)c2c1 (stereo unspecified)	-4.095
COCCN1CCC(CNC(=O)C2(C#N)CCCCC2)CC1	-10.25
COc1ccccc1OC(C)CNC(=O)c1cnc[nH]1 (stereo unspecified)	110.3
O=S(=O)(c1ccccc1F)N1CCC(Oc2cccnn2)CC1	-7.526
CS(=O)(=O)N(Cc1ccon1)c1ccc(F)cc1	-1.74
O=C(NCCn1ccnc1)c1csc(Br)c1	7.312

SMILES	Percent Effect [%]
Cc1noc(C)c1CN1CCOC2(CCCN(c3ncccn3)C2)C1.O=C(O)C(F)(F)F (stereo unspecified)	2.072
Cc1ccc(S(C)(=O)=O)cc1C(=O)NS(=O)(=O)c1cccs1	20
NS(=O)(=O)N1CCc2ccc(NC(=O)CC(F)(F)F)cc21	-10.92
Cl.Cn1cnc2c(-c3ccccc3)nc(C3CCNCC3)cc21	-35.46
Cc1ccc(C(O)CNC(=O)NCc2nc(C)cs2)cc1 (stereo unspecified)	-27.45
c1cnn(CC2CN(CC3CCCC3)CCO2)c1 (stereo unspecified)	7.004
COc1cnc(N2CCCN(c3ccc(F)cc3)CC2)nc1	8.48
Cn1cnc2c1CCN(CCCc1ccccc1)C2	0.7928
O=C1CN(Cc2cc(O)c3cccc(F)c3n2)CCN1C1CCCC1	-1.558
COc1ncnc(N)c1CNCC(C)Oc1ccccc1Cl (stereo unspecified)	-1.664
CNC(=O)[C@@H](C1CCCCC1)N1CCC[C@H]1C(=O)NC1CC1	10.77
CC(C)NC(=O)[C@@H]1CN(Cc2ccc3c(c2)OCO3)C[C@H]2OCC[C@H]21.O=C(O)C(F)(F)F	-18.01
O=S(=O)(C1CC1)N1CCO[C@H]2[C@H](OCC3CC3)CC[C@@H]21	103.2
CN(C)c1cc(CNC(=O)Nc2ccc(S(C)(=O)=O)nc2)ccn1	-6.104
Cn1cc(C2CCCN2C(=O)Cn2ccc3ccc(Cl)cc32)cn1 (stereo unspecified)	-41.07
CCOC(=O)[C@H]1[C@@H](O)C(=O)N(C)C12CCN(C(=O)CC1CCCC1)CC2	108.5
Cn1ccnc1COc1ccc(CSc2nncn2C2CC2)cc1	-10.32
CC(C)CO[C@@H]1CC[C@H]2[C@H]1OCCN2S(=O)(=O)C1CC1	103.9
Cc1nn(C)c(N(C)C)c1CNCc1ccnn1C	-14.99
